Many of the other results were omitted from the sample, so the strongest signals are more common in it than they were.

Holding throughout (test): glycan array binding signal (z-score within array); higher = stronger binding
Test [1] deals with GlcNAc(b1-3)Gal(b1-4)GlcNAc(b1-3)Gal(b1-4)GlcNAc(b1-2)Man(a1-3)[GlcNAc(b1-3)Gal(b1-4)GlcNAc(b1-3)Gal(b1-4)GlcNAc(b1-2)Man(a1-6)]Man(b1-4)GlcNAc(b1-4)[Fuc(a1-6)]GlcNAc. Particulars: glycan notation: IUPAC condensed, linker removed. The method, boiled down:
(§1)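 Arrays were curated from the Consortium for Functional Glycomics database, 3228 in total, and kept only where the protein sequence was available. Binding is expressed as a within-array Z-score. This score was averaged across arrays of the same protein sequence at different concentrations or buffers and across linkers, and negative values can be read as non-binding.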

The subject of test [2] is GlcNAc(b1-3)Gal(b1-4)GlcNAc(b1-3)Gal(b1-4)GlcNAc(b1-3)Gal(b1-4)GlcNAc(b1-2)Man(a1-3)[GlcNAc(b1-3)Gal(b1-4)GlcNAc(b1-3)Gal(b1-4)GlcNAc(b1-3)Gal(b1-4)GlcNAc(b1-2)Man(a1-6)]Man(b1-4)GlcNAc(b1-4)GlcNAc. The note with it: glycan notation: IUPAC condensed, linker removed. The method, boiled down: as §1
Test [3] deals with GlcNAc(b1-3)Gal(b1-4)GlcNAc(b1-3)Gal(b1-4)GlcNAc(b1-3)Gal(b1-4)GlcNAc(b1-2)[GlcNAc(b1-3)Gal(b1-4)GlcNAc(b1-3)Gal(b1-4)GlcNAc(b1-3)Gal(b1-4)GlcNAc(b1-6)]Man(a1-6)[GlcNAc(b1-3)Gal(b1-4)GlcNAc(b1-3)Gal(b1-4)GlcNAc(b1-3)Gal(b1-4)GlcNAc(b1-2)Man(a1-3)]Man(b1-4)GlcNAc(b1-4)[Fuc(a1-6)]GlcNAc. Particulars: glycan notation: IUPAC condensed, linker removed. The essentials:
as §1

Test [4] deals with GlcNAc(b1-4)GlcNAc(b1-4)GlcNAc(b1-4)GlcNAc(b1-4)GlcNAc(b1-4)GlcNAc. The note with it: glycan notation: IUPAC condensed, linker removed. The method, boiled down: as §1
The subject of test [5] is GlcNAc(b1-3)Gal(b1-4)GlcNAc(b1-3)Gal(b1-4)GlcNAc(b1-3)Gal(b1-4)GlcNAc(b1-2)Man(a1-3)[GlcNAc(b1-3)Gal(b1-4)GlcNAc(b1-3)Gal(b1-4)GlcNAc(b1-3)Gal(b1-4)GlcNAc(b1-2)Man(a1-6)]Man(b1-4)GlcNAc(b1-4)[Fuc(a1-6)]GlcNAc. The note with it: glycan notation: IUPAC condensed, linker removed. The method, boiled down:
as §1

The subject of test [6] is GlcNAc(b1-3)Gal(b1-4)GlcNAc(b1-3)Gal(b1-4)GlcNAc(b1-3)Gal(b1-4)GlcNAc(b1-3)Gal(b1-4)GlcNAc(b1-2)Man(a1-3)[GlcNAc(b1-3)Gal(b1-4)GlcNAc(b1-3)Gal(b1-4)GlcNAc(b1-3)Gal(b1-4)GlcNAc(b1-3)Gal(b1-4)GlcNAc(b1-2)Man(a1-6)]Man(b1-4)GlcNAc(b1-4)GlcNAc. The note with it: glycan notation: IUPAC condensed, linker removed; mutation: R125K. The essentials:
as §1

The subject of test [7] is GlcNAc(b1-4)[GlcNAc(b1-6)]GalNAc. The note with it: glycan notation: IUPAC condensed, linker removed. The method, boiled down:
as §1

In test [8] the test system is GlcNAc(b1-3)Gal(b1-4)GlcNAc(b1-3)Gal(b1-4)GlcNAc. The note with it: glycan notation: IUPAC condensed, linker removed. The essentials: as §1
The next test has as its system Kdn(a2-3)Gal(b1-3)GlcNAc. Particulars: glycan notation: IUPAC condensed, linker removed. The essentials: as §1
The test system of test [9] is GlcNAc(b1-3)Gal(b1-4)GlcNAc. Particulars: glycan notation: IUPAC condensed, linker removed. The essentials:
as §1

In the next test the test system is GlcNAc(b1-3)Gal. Particulars: glycan notation: IUPAC condensed, linker removed. The essentials: as §1
For the next test, the system named is GlcNAc(b1-3)Gal(b1-4)Glc. The note with it: glycan notation: IUPAC condensed, linker removed. The method, boiled down:
as §1

The subject of test [10] is GlcNAc(b1-3)[GlcNAc(b1-4)][GlcNAc(b1-6)]GlcNAc. Particulars: glycan notation: IUPAC condensed, linker removed. The method, boiled down:
as §1

For test [11], the system named is GlcNAc(b1-3)[GlcNAc(b1-6)]Gal(b1-4)GlcNAc. The note with it: glycan notation: IUPAC condensed, linker removed. The essentials: as §1
Test [12] concerns GlcNAc(b1-4)GlcNAc(b1-4)GlcNAc(b1-4)GlcNAc(b1-4)GlcNAc. Particulars: glycan notation: IUPAC condensed, linker removed; mutation: D138V, E140I. The method, boiled down: as §1
In test [13] the test system is GlcNAc(b1-6)Gal(b1-4)GlcNAc. Particulars: glycan notation: IUPAC condensed, linker removed. The essentials:
as §1

Test [14] concerns GlcNAc6S(b1-3)Gal(b1-4)GlcNAc. Particulars: glycan notation: IUPAC condensed, linker removed. The method, boiled down: as §1

Chain of CHT (Homo sapiens) (chain, as listed by the source): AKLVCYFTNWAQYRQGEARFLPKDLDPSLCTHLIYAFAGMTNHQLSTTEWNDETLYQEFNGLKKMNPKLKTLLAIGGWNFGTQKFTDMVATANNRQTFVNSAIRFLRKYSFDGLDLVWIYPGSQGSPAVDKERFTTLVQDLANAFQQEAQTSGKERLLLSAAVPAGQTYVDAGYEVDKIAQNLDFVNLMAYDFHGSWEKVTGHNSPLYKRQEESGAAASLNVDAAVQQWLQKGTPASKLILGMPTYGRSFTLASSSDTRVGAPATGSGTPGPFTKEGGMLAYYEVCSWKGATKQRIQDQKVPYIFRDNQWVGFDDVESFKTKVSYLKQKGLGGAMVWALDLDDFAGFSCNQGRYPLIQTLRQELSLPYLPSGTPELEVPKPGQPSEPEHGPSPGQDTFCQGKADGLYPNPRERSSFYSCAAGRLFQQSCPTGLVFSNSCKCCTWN
Chain of SRLC (Mus musculus), Q8VIF6 (Q8VIF6 other isoform, or with tags, fused parts or gaps): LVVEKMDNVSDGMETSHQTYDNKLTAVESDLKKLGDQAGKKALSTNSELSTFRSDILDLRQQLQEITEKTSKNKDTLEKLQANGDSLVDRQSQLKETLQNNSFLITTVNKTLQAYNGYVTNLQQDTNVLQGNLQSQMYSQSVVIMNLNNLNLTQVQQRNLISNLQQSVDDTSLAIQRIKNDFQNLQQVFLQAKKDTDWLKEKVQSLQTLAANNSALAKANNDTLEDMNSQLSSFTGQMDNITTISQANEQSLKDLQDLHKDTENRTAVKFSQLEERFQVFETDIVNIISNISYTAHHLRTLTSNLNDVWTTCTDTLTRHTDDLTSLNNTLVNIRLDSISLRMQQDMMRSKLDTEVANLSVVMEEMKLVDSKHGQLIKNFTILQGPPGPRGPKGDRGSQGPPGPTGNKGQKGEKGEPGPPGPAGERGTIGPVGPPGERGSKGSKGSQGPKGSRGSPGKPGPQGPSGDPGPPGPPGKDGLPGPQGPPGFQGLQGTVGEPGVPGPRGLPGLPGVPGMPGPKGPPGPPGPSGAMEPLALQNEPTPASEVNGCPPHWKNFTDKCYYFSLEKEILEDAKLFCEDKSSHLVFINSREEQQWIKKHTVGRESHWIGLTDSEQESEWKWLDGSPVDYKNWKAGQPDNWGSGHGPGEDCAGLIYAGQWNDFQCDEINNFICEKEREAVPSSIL
Chain of C3b (Homo sapiens), P01024 (P01024 23-667): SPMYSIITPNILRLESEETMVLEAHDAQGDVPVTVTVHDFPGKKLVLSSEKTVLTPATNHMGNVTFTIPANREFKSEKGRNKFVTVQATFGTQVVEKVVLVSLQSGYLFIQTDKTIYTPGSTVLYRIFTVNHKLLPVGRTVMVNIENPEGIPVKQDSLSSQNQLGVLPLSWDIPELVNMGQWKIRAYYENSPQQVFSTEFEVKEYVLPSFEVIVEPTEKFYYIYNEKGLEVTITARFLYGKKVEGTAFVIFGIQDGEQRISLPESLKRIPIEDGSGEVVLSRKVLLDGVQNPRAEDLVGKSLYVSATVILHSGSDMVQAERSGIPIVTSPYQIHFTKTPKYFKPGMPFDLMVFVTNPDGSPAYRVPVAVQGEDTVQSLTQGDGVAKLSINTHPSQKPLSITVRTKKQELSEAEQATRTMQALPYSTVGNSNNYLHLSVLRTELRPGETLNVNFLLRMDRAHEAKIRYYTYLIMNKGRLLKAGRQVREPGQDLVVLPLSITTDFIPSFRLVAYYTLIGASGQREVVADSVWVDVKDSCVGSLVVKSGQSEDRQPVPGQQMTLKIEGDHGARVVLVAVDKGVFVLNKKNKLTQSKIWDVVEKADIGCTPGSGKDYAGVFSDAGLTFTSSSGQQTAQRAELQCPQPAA
Chain of PILRa (Mus musculus), Q2YSF3 (Q2YSF3 entry or part of it): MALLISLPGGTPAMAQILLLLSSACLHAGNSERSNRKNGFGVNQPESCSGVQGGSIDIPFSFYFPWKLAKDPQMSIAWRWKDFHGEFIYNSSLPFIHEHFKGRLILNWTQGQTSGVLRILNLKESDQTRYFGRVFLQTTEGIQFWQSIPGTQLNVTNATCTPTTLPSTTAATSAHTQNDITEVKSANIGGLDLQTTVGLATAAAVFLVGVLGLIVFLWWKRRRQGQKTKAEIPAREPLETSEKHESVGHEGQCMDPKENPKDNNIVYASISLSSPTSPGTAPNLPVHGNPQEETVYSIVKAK
Chain of Neurocan (Homo sapiens), O14594 (O14594 other isoform, or with tags, fused parts or gaps): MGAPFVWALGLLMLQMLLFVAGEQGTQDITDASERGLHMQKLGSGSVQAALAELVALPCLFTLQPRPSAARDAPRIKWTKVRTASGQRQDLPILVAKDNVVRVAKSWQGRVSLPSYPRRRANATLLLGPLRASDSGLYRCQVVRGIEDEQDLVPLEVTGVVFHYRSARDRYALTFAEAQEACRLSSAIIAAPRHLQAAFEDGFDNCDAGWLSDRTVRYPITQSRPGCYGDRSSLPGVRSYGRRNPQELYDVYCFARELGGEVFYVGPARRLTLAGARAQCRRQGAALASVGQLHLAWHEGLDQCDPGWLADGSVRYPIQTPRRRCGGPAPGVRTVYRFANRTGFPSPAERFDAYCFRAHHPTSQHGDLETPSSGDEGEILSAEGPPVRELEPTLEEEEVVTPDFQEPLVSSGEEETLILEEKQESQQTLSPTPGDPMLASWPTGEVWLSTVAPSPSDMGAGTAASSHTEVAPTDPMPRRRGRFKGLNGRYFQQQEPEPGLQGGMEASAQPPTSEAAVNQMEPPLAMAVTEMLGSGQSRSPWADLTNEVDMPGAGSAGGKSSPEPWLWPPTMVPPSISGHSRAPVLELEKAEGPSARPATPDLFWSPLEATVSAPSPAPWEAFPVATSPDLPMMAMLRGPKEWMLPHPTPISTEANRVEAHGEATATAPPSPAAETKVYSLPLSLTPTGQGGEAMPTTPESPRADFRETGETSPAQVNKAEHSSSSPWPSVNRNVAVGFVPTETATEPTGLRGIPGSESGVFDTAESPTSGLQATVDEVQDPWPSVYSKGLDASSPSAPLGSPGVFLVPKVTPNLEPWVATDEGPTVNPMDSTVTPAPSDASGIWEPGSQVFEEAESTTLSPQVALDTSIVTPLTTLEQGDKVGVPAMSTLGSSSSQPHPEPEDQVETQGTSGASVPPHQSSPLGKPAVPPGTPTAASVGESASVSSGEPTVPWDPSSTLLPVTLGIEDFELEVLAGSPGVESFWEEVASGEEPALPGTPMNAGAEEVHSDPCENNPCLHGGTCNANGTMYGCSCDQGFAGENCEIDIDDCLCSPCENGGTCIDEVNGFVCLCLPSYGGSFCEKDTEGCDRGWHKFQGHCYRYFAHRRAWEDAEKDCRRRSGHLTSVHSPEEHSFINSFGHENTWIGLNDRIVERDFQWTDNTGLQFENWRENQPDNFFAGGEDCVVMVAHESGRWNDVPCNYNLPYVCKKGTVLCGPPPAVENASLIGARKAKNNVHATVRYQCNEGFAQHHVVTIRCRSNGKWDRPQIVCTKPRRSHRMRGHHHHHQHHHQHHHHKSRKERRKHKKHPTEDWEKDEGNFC
Chain of Regenerating Gene IV (Homo sapiens), Q9BYZ8 (Q9BYZ8 whole entry, looked up): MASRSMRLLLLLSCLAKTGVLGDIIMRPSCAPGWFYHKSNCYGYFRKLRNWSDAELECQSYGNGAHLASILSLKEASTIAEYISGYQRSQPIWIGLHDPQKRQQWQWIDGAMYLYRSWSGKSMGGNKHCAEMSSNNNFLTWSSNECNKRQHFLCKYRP
Chain of PILRb (Mus musculus), Q2YSF2 (Q2YSF2 entry or part of it): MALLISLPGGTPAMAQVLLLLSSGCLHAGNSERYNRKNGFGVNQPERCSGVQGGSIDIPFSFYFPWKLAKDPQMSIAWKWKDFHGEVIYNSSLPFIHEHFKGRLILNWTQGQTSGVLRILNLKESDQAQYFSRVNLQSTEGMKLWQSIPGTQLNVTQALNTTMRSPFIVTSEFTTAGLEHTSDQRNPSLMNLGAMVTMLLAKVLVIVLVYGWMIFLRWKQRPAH
Chain of Avaren (Actinomycete K97) (chain, as listed by the source): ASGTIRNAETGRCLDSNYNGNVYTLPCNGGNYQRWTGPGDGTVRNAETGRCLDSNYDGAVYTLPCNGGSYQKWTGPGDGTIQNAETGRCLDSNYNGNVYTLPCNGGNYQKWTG
Chain of wLAT-1A (Homo sapiens), Q01650 (Q01650 whole entry): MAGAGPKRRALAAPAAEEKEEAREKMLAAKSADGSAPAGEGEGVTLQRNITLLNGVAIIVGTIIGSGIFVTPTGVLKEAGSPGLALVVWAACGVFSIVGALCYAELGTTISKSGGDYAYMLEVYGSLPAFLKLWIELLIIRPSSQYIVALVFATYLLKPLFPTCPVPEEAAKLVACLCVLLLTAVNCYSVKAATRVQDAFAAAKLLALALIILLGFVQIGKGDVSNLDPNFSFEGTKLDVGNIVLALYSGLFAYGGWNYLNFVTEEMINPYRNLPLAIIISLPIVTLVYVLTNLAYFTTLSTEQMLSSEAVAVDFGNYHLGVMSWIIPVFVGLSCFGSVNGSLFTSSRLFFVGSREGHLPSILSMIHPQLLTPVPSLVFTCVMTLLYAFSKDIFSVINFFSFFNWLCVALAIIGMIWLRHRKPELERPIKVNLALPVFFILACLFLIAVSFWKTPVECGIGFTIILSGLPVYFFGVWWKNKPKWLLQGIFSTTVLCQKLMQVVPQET
Chain of Aggrecan (Rattus norvegicus), NP_071526 (chain, as listed by the source): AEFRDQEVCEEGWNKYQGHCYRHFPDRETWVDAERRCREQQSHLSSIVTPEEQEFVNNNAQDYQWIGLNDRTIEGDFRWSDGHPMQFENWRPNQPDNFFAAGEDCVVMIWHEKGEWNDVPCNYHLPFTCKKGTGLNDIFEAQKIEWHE
Chain of CHI3L1 (Homo sapiens), P36222 (P36222 whole entry): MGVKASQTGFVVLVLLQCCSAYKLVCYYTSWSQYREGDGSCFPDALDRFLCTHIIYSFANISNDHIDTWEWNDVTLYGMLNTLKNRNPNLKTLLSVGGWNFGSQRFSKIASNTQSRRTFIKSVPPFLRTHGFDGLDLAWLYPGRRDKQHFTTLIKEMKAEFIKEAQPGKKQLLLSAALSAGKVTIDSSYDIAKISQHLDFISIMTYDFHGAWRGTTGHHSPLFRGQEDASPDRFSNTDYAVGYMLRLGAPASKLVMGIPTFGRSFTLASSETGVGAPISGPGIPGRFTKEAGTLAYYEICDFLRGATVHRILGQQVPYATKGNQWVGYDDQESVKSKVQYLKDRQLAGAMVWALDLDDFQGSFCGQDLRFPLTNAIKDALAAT

In the case of MpAFP RI GFP (Marinomonas primoryensis), the “glycan array binding signal (z-score)” value in [1] was 2.86; in [2] it was 4.26; in test [3], 1.39; in test [4], -0.527.

Take Siglec-8 (Homo sapiens), Q9NYZ4: the results for the “glycan array binding signal (z-score)” value in [5], in test [6] and in test [7] (mutation: R125K) were 0.693, -0.017 and -0.467, respectively.

As for 6RG (Lolium perenne), the “glycan array binding signal (z-score)” value in [8] is -0.272.

Regarding SRLC (Mus musculus), Q8VIF6, the “glycan array binding signal (z-score)” value in [8] was -0.205; with Kdn(a2-3)Gal(b1-3)GlcNAc, -0.229.

For the substance PILRb (Mus musculus), Q2YSF2, the “glycan array binding signal (z-score)” value in test [9] is -0.214.

Turning to Neurocan (Homo sapiens), O14594, the results for the “glycan array binding signal (z-score)” value (in test [9]; with GlcNAc(b1-3)Gal) were -1.33 and -0.097, respectively.

For the substance wLAT-1A (Homo sapiens), Q01650, in the test on GlcNAc(b1-3)Gal(b1-4)Glc, the “glycan array binding signal (z-score)” value is -0.411.

As to “Regenerating Gene IV (Homo sapiens), Q9BYZ8”, in the test on GlcNAc(b1-3)Gal, the “glycan array binding signal (z-score)” value is -0.345.

For the substance C3b (Homo sapiens), P01024, the results for the “glycan array binding signal (z-score)” value in [10] and in [7] were 7.72 and 2.75, respectively.

For the substance Avaren (Actinomycete K97), the “glycan array binding signal (z-score)” value in [11] is -0.108.

With CHI3L1 (Homo sapiens), P36222, in test [4], the “glycan array binding signal (z-score)” value was determined as 15.6.

As for CHT (Homo sapiens), the “glycan array binding signal (z-score)” value in [4] (mutation: D138V, E140I) was 11.9; in test [12], 8.66; with Kdn(a2-3)Gal(b1-3)GlcNAc (mutation: D138V, E140I), -0.105.

On to Aggrecan (Rattus norvegicus), NP_071526, for which the “glycan array binding signal (z-score)” value in test [7] is 0.018.

Take PILRa (Mus musculus), Q2YSF3: the “glycan array binding signal (z-score)” value in [13] is -0.314; in test [14] it was 0.098.

On to HARE (Homo sapiens), Q8WWQ8, for which the “glycan array binding signal (z-score)” value in the test on Kdn(a2-3)Gal(b1-3)GlcNAc is -0.646.

The values above are taken from the supplement of paper PMC8728848.
